Records with an inconclusive call do not appear. The source made the active and inactive calls. Calls come from the whole dose curve; as a rule, active = well fitted inhibition curve with a large enough effect; inconclusive = small, poorly fitted or top-dose-only effect; inactive = flat fitted curve, though single readings scatter.
Target: Calcium and integrin-binding protein 1 (Homo sapiens) (UniProt Q99828)
Experiment: Primary qHTS for Identification of Calcium Integrin Binding Protein 1 (CIB1) Competitor (AID 1508620);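 note: GST tagged CIB1 binding a fluorescein labelled alphaIIb integrin peptide tracer; top concentration of the series differs between compounds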
Details: CIB1-GST / FITC-alphaIIb peptide fluorescence polarization; series mostly up to 114 µM; activity change, negative = inhibition: at the top concentration
Method in brief: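 CIB1-GST (1 uM final) and compound incubated 15 min at room temperature before adding FITC-alphaIIb peptide tracer (100 nM final). Competition for binding read by fluorescence polarization (ex 480, em 540) after another 15 min at room temperature.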
% is set by controls: 0 for no effect and ±100 for the full control effect.

Calcium and integrin-binding protein 1 (Homo sapiens), sequence (Q99828 whole entry, looked up): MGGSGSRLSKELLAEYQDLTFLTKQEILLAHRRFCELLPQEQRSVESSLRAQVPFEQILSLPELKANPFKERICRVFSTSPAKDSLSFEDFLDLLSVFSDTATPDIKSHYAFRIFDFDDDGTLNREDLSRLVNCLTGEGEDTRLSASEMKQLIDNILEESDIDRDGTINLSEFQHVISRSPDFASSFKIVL

| Compound | activity change, negative = inhibition | Potency |
| --- | --- | --- |
| Cc1cc(C)n2ncc(C(=O)Nc3cc(Cl)cc(Cl)c3)c2n1 | -0.808% (inactive) | – |
| CCNC(=O)c1ccc(-c2ccc3ncnc(NCc4nccs4)c3c2)o1 | -17.2% (inactive) | – |
| Cc1ccc(/C=C/C(=O)Nc2cccc([S+](=O)([O-])Nc3ccccc3F)c2)cc1 | -5.41% (inactive) | – |
| Cc1cn([C@H]2C[C@H](N[S+](=O)([O-])Cc3cccc(Cl)c3)[C@@H](CO)O2)c(=O)[nH]c1=O | -0.58% (inactive) | – |
| Cn1nnnc1Sc1ncnc2scc(-c3ccccc3Br)c12 | 2.41% (inactive) | – |
| Fc1cc(Nc2nc(-c3ccncc3)nc3ccccc23)ccc1-c1ccnc(C(F)(F)F)c1 | 8.08% (inactive) | – |
| O=C(O)c1ccc(S(=O)(=O)N[C@H](Cc2ccc([N+](=O)[O-])cc2)C(=O)O)cc1 | 0.618% (inactive) | – |
| Oc1ccc(CNc2ccccn2)c2cccnc12 | 5.13% (inactive) | – |
| O=C(c1ccccc1O)N(Cc1ccccc1)Cc1cccs1 | -2.28% (inactive) | – |
| Cc1cc2c(s1)c1cnn(Cc3cccc(Cl)c3)c(=O)c1n2C | 15% (inactive) | – |
| CN(C)C1CCN(Cc2cc(COCc3ccccc3)c3cccnc3c2O)C1 (centres undefined) | -6.89% (inactive) | – |
| COc1ccc(C2Nc3ccccc3C(=O)N2Cc2ccccc2)cc1COc1cccc(C)c1 (centres undefined) | -3.92% (inactive) | – |
| Cn1cnc(CCNc2ncnc3ccc(-c4ccc5c(c4)OCO5)cc23)c1 | -1.33% (inactive) | – |
| O=C1CCCC2=C1C1(CCCC1)N=C(Nc1nc3cc4ccccc4cc3o1)N2 | -2.54% (inactive) | – |
| COc1ccc(OC2=NS(=O)(=O)c3ccccc32)cc1 | 1.06% (inactive) | – |
| COC(=O)C1CCc2sc(NC(=O)Cc3ccccc3)c(C(=O)Nc3ccc(Cl)cc3)c21 (centres undefined) | -3.08% (inactive) | – |
| Cc1ccc(-c2nc(NCC(=O)Nc3cccc(C(=O)O)c3)c3ccccc3n2)cc1 | -18.7% (inactive) | – |
| CCNC(=O)c1ccc(-c2ccc3ncnc(NCC4CCCO4)c3c2)o1 (centres undefined) | -22.6% (inactive) | – |
| Cc1cc(C)nc(NC(=S)N2CCN(c3ccc4ncccc4c3[N+](=O)[O-])CC2)c1 | -13.2% (inactive) | – |
| COc1ccc(NC(=O)c2cnn3c(C)cc(C)nc23)cc1F | 6.7% (inactive) | – |

| Compound | activity change, negative = inhibition | Potency |
| --- | --- | --- |
| Cc1sc(NC(=O)Cc2ccc3c(c2)OCO3)nc1-c1ccc2c(c1)CCN2 | 4.34% (inactive) | – |
| N[C@@H](CCC(=O)O)C(=O)Nc1ccc(Cl)cc1C(=O)c1ccc[nH]1 | 5.16% (inactive) | – |
| O=C1Cc2cc(S(=O)(=O)N3CCN(c4ccc(Br)cc4)CC3)ccc2N1 | 0.193% [at 228 µM] (inactive) | – |
| O=C(O)c1ccc2c(c1)C(=O)N([C@H](Cc1c[nH]c3ccccc13)C(=O)O)C2=O | -0.105% (inactive) | – |
| Cc1cc2c(s1)c1cnn(Cc3ccc(F)c(C)c3)c(=O)c1n2C | 7.04% (inactive) | – |
| N#Cc1ccccc1CNc1nc2ncc(Br)cc2[nH]1 | -6.43% (inactive) | – |
| COc1ccc(C2Nc3ccccc3C(=O)N2Cc2ccccn2)cc1COc1ccc(NC(C)=O)cc1 (centres undefined) | 0.0263% (inactive) | – |
| N#Cc1c(-c2ccc(Cl)c([N+](=O)[O-])c2)no[n+]1[O-] | -12.3% (inactive) | – |
| Cc1ccsc1CN(C)c1ncnc2ccc(-c3ccoc3C)cc12 | -12.8% (inactive) | – |
| Cc1cc(-c2ccccc2)n2ncc(C(=O)Nc3ccc(Cl)c(Cl)c3)c2n1 | 3.28% (inactive) | – |
| COc1cc(F)c(S(=O)(=O)N2CCCN(S(=O)(=O)c3ccc(N)cc3)CC2)c(F)c1 | -0.108% (inactive) | – |
| CCOC(=O)c1[nH]c2c(c1C)C(=O)CC(c1ccco1)C2 (centres undefined) | – | inactive |
| COc1cc(N2C(=O)c3ccccc3C2=O)c2ncccc2c1 | 1.11% (inactive) | – |
| CC(=O)NC1CCN(c2nc(-c3ccc(Br)cc3)cs2)CC1 | -1.3% (inactive) | – |
| O=C1CCCC2=C1C(c1[nH]ncc1Cl)N=C(Nc1ccn[nH]1)N2 (centres undefined) | -3.46% (inactive) | – |
| CN(CCc1cnc[nH]1)c1ncnc2ccc(-c3ccc4c(c3)OCO4)cc12 | -5.48% (inactive) | – |
| CCCCC(O)C(=O)Nc1cc(C(F)(F)F)ccc1Cl (centres undefined) | -1.69% (inactive) | – |
| Cc1cc(NS(=O)(=O)Cc2ccc(NC(=O)Cc3ccc(Cl)c(Cl)c3)cc2)no1 | -19% (inactive) | – |
| NC1CCN(c2nc(-c3ccc(Br)cc3)cs2)CC1 | -7.35% (inactive) | – |

Source: PubChem BioAssay (NCATS)
